Calls of active or inactive are those of the source. No rule for the calls is given here.
Test: blockers of DNA damage checkpoint Chk1 activation – imaging, HeLa, hydroxyurea, phospho-Chk1 antibody, percent positive cells, primary screen (AID 1186)
Settings: hydroxyurea-induced phospho-Chk1 immunofluorescence imaging, higher = more signal

Structure (SMILES) | z-score
COCCOC(=O)N1C(=O)[C@@]2(c3cc(C#CCCO)ccc31)[C@H](c1ccc(OCCO)cc1)N1[C@H](c3ccccc3)[C@H](c3ccccc3)OC(=O)[C@H]1[C@@H]2C(=O)N1CCc2cc(OC)c(OC)cc2C1 | -0.209 (inactive)
O=C1c2ccccc2C(=O)C2CC([C@H]3Oc4ccccc4S(=O)(=O)N4CCC[C@@H]34)=CCC12 (stereo not given in full) | -0.278 (inactive)
O=[N+]([O-])c1ccc(C[n+]2ccc(-c3ccc(CO)cc3)cc2)o1 | 0.137 (inactive)
Cc1ccc(F)cc1S(=O)(=O)N[C@@H]1CCN(C(=O)c2ccc(OC(C)C)cc2)C1 | 0.0079 (inactive)
COCCOC(=O)N1C(=O)[C@@]2(c3cc(C#CCNC(N)=O)ccc31)[C@H](c1ccc(OCCO)cc1)N1[C@H](c3ccccc3)[C@H](c3ccccc3)OC(=O)[C@H]1[C@@H]2C(=O)N1CCN(c2ncccn2)CC1 | -0.117 (inactive)
COCCCNC(=O)[C@]1(CCS(=O)(=O)c2ccccc2)N=C(c2ccc(OCCCO)cc2)O[C@@H]1c1ccccc1 | -0.369 (inactive)
O=C1O[C@H](c2ccccc2)[C@H](c2ccccc2)N2[C@H]1[C@@H](C(=O)N1CCCCCCC1)[C@]1(C(=O)Nc3ccccc31)[C@H]2c1ccc(O)cc1 | 0.323 (inactive)
CN(C)C(=O)[C@]1(Cc2ccccc2N=[N+]=[N-])N=C(c2ccc(OCCCO)cc2)O[C@@H]1c1ccccc1CN=[N+]=[N-] | -0.191 (inactive)
CCOC(=O)C[C@H]1[C@H](OC(=O)Cc2ccc3c(c2)OCO3)[C@@H](NC(=O)c2ccccc2)c2cc(OCCCO)ccc2N1C(=O)c1ccccc1 | -0.454 (inactive)
CCCc1cc2c(n1Cc1ccc(OC)cc1)C(C)C1CN(C(=O)c3ccccc3)C(C)(C(=O)OC)C21 (stereo not given) | 0.5 (inactive)
COC(=O)[C@@]1(Cc2ccc(OC)cc2)[C@H]2c3cc(C(=O)N(C)C)n(CCF)c3C[C@H]2CN1C(=O)c1ccccc1 | 0.326 (inactive)
C[N+](C)(C)CCCCCCNC(=O)[C@@H]1C[C@@H]2C(=O)NCC(=O)N2[C@@H]1c1ccc(O)cc1 | 1.34 (inactive)
COCC(=C=CC[C@@H](O)c1ccccc1OCCO)C[C@@H](O)COCc1ccccc1 | -1.14 (inactive)
CC(C)=CCCC(C)=CC(O)C1C=CC2C(=O)N(c3ccccc3)C(=O)C2N1Nc1ccc([N+](=O)[O-])cc1 (stereo not given) | 0.458 (inactive)
COC(=O)[C@@]1(Cc2ccccc2)[C@H]2c3cc(C(=O)N(C)C)n(Cc4ccccn4)c3C[C@H]2CN1C(=O)c1ccccc1 | 0.545 (inactive)
COCCOC(=O)N1C(=O)[C@@]2(c3cc(C#CC4(O)CCCCCC4)ccc31)[C@H](C(=O)N1CCc3cc(OC)c(OC)cc3C1)[C@H]1C(=O)O[C@H](c3ccccc3)[C@H](c3ccccc3)N1[C@@H]2c1ccccc1OCCO | 0.286 (inactive)
C=CCN1C(=O)[C@@]2(O[C@@H](CCn3cc([C@H](O)c4ccccc4)nn3)[C@H]([Si](C)(C)c3ccc(OC)cc3)[C@H]2C)c2cc(NC(=O)c3ccc(OC)cc3)ccc21 | 0.24 (inactive)
C#CCNS(=O)(=O)N(C)C | -0.271 (inactive)
O=C(O)[C@@]1(Cc2ccccc2)COC(c2ccc(OCCCO)cc2)=N1 | -0.0393 (inactive)
COc1ccc([Si](C)(C)[C@@H]2[C@@H](CCO)O[C@]3(C(=O)N(Cc4ccccc4)c4ccc(N5CCCCC5=O)cc43)[C@H]2C)cc1 | -1.71 (inactive)
CC1CC/C=C\[C@H]2OC34C=CCN(Cc5ccccc5)C(=O)[C@H]3N(CCO)C(=O)[C@@H]4C2C(=O)O1 (stereo not given in full) | -0.455 (inactive)
C=C(COC)C(=O)CC[C@H](OC(=O)c1ccccc1-c1ccccc1C(=O)O)c1ccc(CO)o1 | 0.44 (inactive)
C=CC[C@@]1(C(=O)NCCN2CCOCC2)N=C(c2ccc(OCCCO)cc2)O[C@@H]1c1ccccc1 | 0.426 (inactive)
CC(C)(C)OC(=O)CC[C@@]1(C(=O)N2CCCCC2)N=C(c2ccc(OCCCO)cc2)O[C@@H]1c1ccccc1CN=[N+]=[N-] | -0.325 (inactive)
C=CCOC(=O)[C@H]1[C@@H]2C(=O)O[C@@H](c3ccccc3)[C@@H](c3ccccc3)N2[C@@H](c2ccc(OCCOC(=O)[C@H]3C[C@H]4C(=O)N[C@@H](CCCCN(C)C)C(=O)N4[C@H]3c3ccc(O)cc3)cc2)[C@]12C(=O)Nc1ccccc12 | -0.685 (inactive)

Reference: PubChem BioAssay
